# Measurements from PubChem BioAssay (NCI).
# About 83,000 compounds went through this panel and 20% of them were active in at least one assay; those are over-represented in the sample as a whole.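 Interpretation: 100, growth as untreated; towards 0, rising growth inhibition; 0, no net growth; 0 to -100, cell death. Compounds scoring below 10 were considered active.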 A number with no mark means an inactive call. Activity calls are given as the source filed them.
# Legend:
# Test in all cases: NCI-60 one-dose screen, 48 h (100 = growth as untreated, 0 = no growth, -100 = all killed)
# [1] = tested on: RPMI-8226 leukemia; settings: 10 µM
# [2] = tested on: OVCAR-8 ovarian; settings: 10 µM
# [3] = tested on: OVCAR-5 ovarian; settings: 10 µM
# [4] = tested on: OVCAR-4 ovarian; settings: 10 µM
# [5] = tested on: SK-OV-3 ovarian; settings: 10 µM
# [6] = tested on: IGROV1 ovarian; settings: 10 µM
# [7] = tested on: OVCAR-3 ovarian; settings: 10 µM
# [8] = tested on: HS 578T breast; settings: 10 µM
# [9] = tested on: NCI/ADR-RES ovarian; settings: 10 µM
# [10] = tested on: BT-549 breast; settings: 10 µM
# [11] = tested on: MDA-MB-435 melanoma; settings: 10 µM
# [12] = tested on: SW-620 colon; settings: 10 µM
# [13] = tested on: MCF7 breast; settings: 10 µM unless noted
# [14] = tested on: HCT-116 colon; settings: 10 µM
# [15] = tested on: KM12 colon; settings: 10 µM
# [16] = tested on: HCC-2998 colon; settings: 10 µM
# [17] = tested on: T-47D breast; settings: 10 µM
SMILES,growth [1],growth [2],growth [3],growth [4] [%],growth [5] [%],growth [6],growth [7] [%],growth [8],growth [9] [%],growth [10],growth [11] [%],growth [12] [%],growth [13] [%],growth [14] [%],growth [15] [%],growth [16] [%],growth [17] [%]
CC(C)NC(=O)OCc1c(COC(=O)NC(C)C)c(-c2ccc(Cl)c(Cl)c2)n2c1SCC2,36%,44.7%,-15.6% (active),38.2,21.9,3.1% (active),47.2,36.3%,38.2,21.7%,67.2,44.8,32.2,29.9,77.6,–,–
Cc1ccc(/C=C2\SC(=S)N(c3ccc(F)cc3)C2=O)o1,86.4%,0% (active),102%,13.6,92.2,90.7%,79.1,52.2%,73,112%,77.4,93.3,–,64.5,78.2,118,–
c1c(-c2cc(C3CC3)[nH]n2)n[nH]c1C1CC1,105%,102%,93.6%,109,96.2,111%,117,101%,98.8,94%,109,102,92.8,83.6,109,102,–
COc1ccc(C2OC(N)=C(O)C2=O)cc1OC (stereo unspecified),104%,105%,96.7%,103,99.5,106%,114,70.1%,103,102%,110,103,93.8,99.7,109,107,–
NCC(=O)CCC(=O)O,118%,104%,120%,98,99.8,112%,111,108%,107,110%,108,108,–,114,108,97.4,100
COC(=O)c1[nH]c(=O)c(C#N)c(C(=O)OC)c1C(=O)c1ccccc1,107%,101%,113%,97.5,101,105%,107,84.4%,97.5,110%,99.9,102,68.9,99.3,102,113,–
CSc1[nH]c(=O)ncc1F,106%,95.4%,102%,102,119,110%,107,103%,99.3,94.1%,102,102,96,98.3,104,96.8,–
CC(=O)CC(=O)N(C)C,97.9%,101%,104%,101,108,109%,112,98.3%,100,99.5%,98.2,101,94.8,95.6,102,108,–
CCOC(=O)CCCS(C)(=O)=O,124%,108%,97.4%,103,103,120%,127,101%,103,–,119,105,92.6,110,108,91,102
CCCCNC(=O)C(=O)NCCCC,106%,105%,113%,108,123,113%,108,96.6%,104,98.8%,104,104,94.1,104,102,114,–
O=C(Cc1nc2ccc([N+](=O)[O-])cc2nc1CC(=O)c1cccnc1)c1cccnc1,94.5%,31.2%,101%,57.7,47.9,73.9%,65.1,7.13% (active),30.4,8.87% (active),89.8,81.3,47.4,50.5,63.1,96.2,–
Cc1ccc(C)n1-c1ccsc1C(=O)NNC(=O)C(Cl)Cl,107%,106%,112%,96.9,95.7,108%,107,100%,102,112%,98.4,102,96.9,105,101,105,–
O=C1NC(=O)C2C(=O)NC(=O)C1C21CCc2ccccc21 (stereo unspecified),115%,103%,110%,105,116,109%,115,89%,100,106%,112,101,93.1,96.7,105,–,–
Oc1ccc(O)cc1,67.6%,94.6%,123%,105,114,108%,109,104%,92.4,82.7%,99.7,112,–,107,103,114,114
COc1cccc(COC(=O)Nc2ccccc2)c1OC,90.1%,96.9%,105%,117,111,101%,111,115%,105,107%,91.7,114,97.6,104,106,–,93.1
CCOC(=O)c1[nH]c(C)c(C(C)=O)c1C,-7.82% (active),96.1%,88%,86.8,101,102%,95,91.6%,98,107%,94.7,99.4,87.1,–,98.3,88.6,86.9
c1csc(-c2cc(-c3cc(-c4cccs4)[nH]n3)n[nH]2)c1,94.6%,104%,104%,101,97,89.3%,118,74.6%,99.5,90.7%,114,104,75.5,91.4,105,111,–
CCS(=O)(=O)CCCl,101%,104%,105%,101,104,107%,116,96.4%,105,95.9%,104,102,76.8,98.7,99.1,125,–
CS(=O)CC1=NC(=N)N=C1CS(C)=O (stereo unspecified),107%,99.9%,111%,103,108,113%,118,89.9%,103,110%,109,108,95,102,108,–,–
COc1ccccc1NC(=O)C1=C(C)NC(C)=C(C(=O)Nc2ccccc2OC)C1c1cccc([N+](=O)[O-])c1,51.9%,74.4%,81.9%,70.2,74.4,69.7%,82.9,60.9%,66.3,73.6%,75.4,88,47.8,44.9,67.3,76.9,–
